The nature of assay [1]: qHTS assay to test for compound auto fluorescence at 535 nm (green) in HEK293 cells (AID 720680). Note: potency is the fitted concentration of half-maximal effect. Background: qHTS replaces the single test concentration by a dilution series.
Assay [2] can be described thus: qHTS assay to test for compound auto fluorescence at 460 nm (blue) in HEK293 cell free culture (AID 720681). Note: potency is the fitted concentration of half-maximal effect. In outline:
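Test compounds were pinned into cell-free culture medium (DMEM with 10% FBS) and fluorescence was read directly at Ex/Em 405/460 nm. Signals were expressed as fluorescence equivalents of triamterene, with DMSO vehicle as control.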

Assay [3] can be described thus: qHTS assay to test for compound auto fluorescence at 590 nm (red) in HEK293 cell free culture (AID 720683). Note: potency is the fitted concentration of half-maximal effect. In outline:
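Tox21 10K library compounds were pinned into cell-free DMEM with 10% FBS and fluorescence was read at excitation 540 nm. Activity is expressed as Rose Bengal sodium equivalency.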

The nature of assay [4]: qHTS assay to test for compound auto fluorescence at 590 nm (red) in HepG2 cell free culture (AID 720684). Note: potency is the fitted concentration of half-maximal effect. In outline:
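Readout: intrinsic compound fluorescence at 590 nm emission after 540 nm excitation, scaled to Rose Bengal sodium. Matrix was cell-free MEM with 10% FBS; DMSO vehicle wells served as control.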

A short description of assay [5]: qHTS assay to test for compound auto fluorescence at 460 nm (blue) in HepG2 cell free culture (AID 720685). Note: potency is the fitted concentration of half-maximal effect. In outline:
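Cell-free plates of MEM plus 10% FBS received 23 nL compound or DMSO vehicle; blue-channel (405/460 nm) intensity scored against triamterene as reference fluorophore.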

The nature of assay [6]: qHTS assay to test for compound auto fluorescence at 535 nm (green) in HepG2 cell free culture (AID 720686). Note: potency is the fitted concentration of half-maximal effect.
A short description of assay [7]: qHTS assay to test for compound auto fluorescence at 460 nm (blue) in HepG2 cells (AID 720687). Note: potency is the fitted concentration of half-maximal effect. Summed up:
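Cells (2,000/well in MEM with 10% FBS) attached overnight at 37 C, then were exposed to compound or DMSO for 1 hr at 37 C, 5% CO2. Fluorescence read at Ex/Em 405/460 nm, expressed as triamterene-equivalent signal.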

Assay [8] in a line: qHTS assay to identify small molecule antagonists of the glucocorticoid receptor (GR) signaling pathway - cell viability counter screen (AID 720693). Note: nearly all actives have a fitted effect of over 55% in size.
The nature of assay [9]: qHTS assay for identifying genotoxic compounds that show differential cytotoxicity against isogenic chicken DT40 cell lines with known DNA damage response pathways - Rev3 mutant cell line (AID 743014). Note: nearly all actives have a fitted effect of over 55% in size. Note: potency is the fitted concentration of half-maximal effect.
Assay [10] in a line: qHTS assay for identifying genotoxic compounds that show differential cytotoxicity against isogenic chicken DT40 cell lines with known DNA damage response pathways - Rad54/Ku70 mutant cell line (AID 743015). Note: nearly all actives have a fitted effect of over 60% in size. Note: potency is the fitted concentration of half-maximal effect.
Assay [11] can be described thus: qHTS assay to identify small molecule antagonists of the androgen receptor (AR) signaling pathway - cell viability counter screen (AID 743033; note: nearly all actives have a fitted effect of over 45% in size; note: potency is the fitted concentration of half-maximal effect).
Assay [12] in a line: qHTS assay to identify small molecule antagonists of the androgen receptor (AR) signaling pathway using the MDA cell line - cell viability counter screen (AID 743041; note: nearly all actives have a fitted effect of over 45% in size; note: potency is the fitted concentration of half-maximal effect). In outline: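 qHTS viability read-out; MDA-kb2 AR-luc; R1881-stimulated; 16 h exposure at 37C, 0% CO2; CellTiter-Fluor, 30 min; fluorescence intensity.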
A short description of assay [13]: qHTS assay to identify small molecule antagonists of the thyroid receptor (TR) signaling pathway - cell viability counter screen (AID 743064). Note: nearly all actives have a fitted effect of over 50% in size. Note: potency is the fitted concentration of half-maximal effect. In outline: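 GH3.TRE-Luc rat pituitary cells dosed after 4 hr plating, co-stimulated with T3 at 1 nM final, incubated 23.5 h at 37 C. Viability measured in the same wells by CellTiter-Fluor fluorescence after 30 min further at 37 C.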

A short description of assay [14]: qHTS assay for identifying genotoxic compounds that show differential cytotoxicity against isogenic chicken DT40 cell lines with known DNA damage response pathways - wild type cell line (AID 743012). Note: nearly all actives have a fitted effect of over 60% in size. Note: potency is the fitted concentration of half-maximal effect. Summed up:
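300 wt DT40 cells/well; cpd (DMSO) pintool-transferred after ~0.5 h at 37 C/5% CO2; 40 h incubation; CellTiter-Glo added, 30 min RT; luminescence read.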

The target in assay [15] is Glucocorticoid receptor (Homo sapiens) (UniProt P04150). The experiment in a line: qHTS assay to identify small molecule agonists of the glucocorticoid receptor (GR) signaling pathway (AID 720691; active = well fitted activation curve with a large enough effect in the signal ratio in the repeat runs, not every such curve was filed as active; the % refers to the signal ratio; note: potency is the fitted concentration of half-maximal effect). Summed up:
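A HeLa cervical cancer line expressing GR and a glucocorticoid response element-driven beta-lactamase gene is treated with compounds for 18 h; LiveBLAzer B/G FRET substrate is then applied and fluorescence read.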

Assay [16] shares this target. The experiment in a line: qHTS assay to identify small molecule antagonists of the glucocorticoid receptor (GR) signaling pathway (AID 720692; active = well fitted inhibition curve with a large enough effect in the signal ratio in the repeat runs, not every such curve was filed as active; the % refers to the signal ratio). Summed up:
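GRE-bla HeLa line, dex-stimulated (5 nM final). Compound exposure 18 h, 37 C. Beta-lactamase FRET read after 2 h RT substrate.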

“And” between values parts separate entries of the source, which are not always exact repeats. Equal entries are not always repeated. Records with an inconclusive call do not appear. Some structures have more than one record in an assay (separate samples or runs), and their calls can disagree. The source made the active and inactive calls. Unless noted, calls come from the whole dose curve; as a rule, active = well fitted curve in the direction sought with a large enough effect in the repeat runs; inconclusive = weak or mixed curves; inactive = no such curve, though single readings can be large; an effect the other way counts as inactive or inconclusive.
Tags give direction and shape of the fitted curve or compound fluorescence and quenching.

Chain of Glucocorticoid receptor (Homo sapiens) (P04150 whole entry, looked up): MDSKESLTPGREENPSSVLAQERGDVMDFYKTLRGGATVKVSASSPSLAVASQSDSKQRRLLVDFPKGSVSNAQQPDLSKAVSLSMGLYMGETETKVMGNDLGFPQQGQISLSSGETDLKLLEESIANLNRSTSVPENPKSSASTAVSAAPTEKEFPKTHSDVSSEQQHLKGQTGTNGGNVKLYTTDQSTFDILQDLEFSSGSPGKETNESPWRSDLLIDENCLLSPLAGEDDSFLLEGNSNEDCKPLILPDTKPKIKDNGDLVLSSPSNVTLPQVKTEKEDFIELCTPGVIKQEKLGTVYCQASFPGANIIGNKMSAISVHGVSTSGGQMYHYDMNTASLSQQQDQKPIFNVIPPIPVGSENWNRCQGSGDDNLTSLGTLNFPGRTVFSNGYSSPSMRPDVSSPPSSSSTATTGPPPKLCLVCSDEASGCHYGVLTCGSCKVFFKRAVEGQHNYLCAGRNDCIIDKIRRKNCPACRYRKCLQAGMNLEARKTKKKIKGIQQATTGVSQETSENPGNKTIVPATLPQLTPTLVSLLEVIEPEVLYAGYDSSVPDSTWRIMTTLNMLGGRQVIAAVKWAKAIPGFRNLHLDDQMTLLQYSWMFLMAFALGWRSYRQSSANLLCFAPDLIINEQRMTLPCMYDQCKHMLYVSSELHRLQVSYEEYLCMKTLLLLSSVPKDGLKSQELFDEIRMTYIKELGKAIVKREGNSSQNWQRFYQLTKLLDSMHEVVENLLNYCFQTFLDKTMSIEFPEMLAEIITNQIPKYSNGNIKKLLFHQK

In the case of `CCOC(N)=O`, the Potency result in assay [1], in [2], in assay [3], in assay [4], in assay [5] and in assay [6] was “inactive” throughout. The Potency entry in [7], in assay [8], in assay [9], in assay [10], in assay [11] and in assay [12] was “inactive” throughout. Besides, the Potency result in [13] is “inactive”.

With `Cc1cc(=O)oc2cc(O)ccc12`, the Potency result in assay [1], in [3], in [4], in assay [6], in assay [8] and in assay [14] was “inactive” throughout. For the same compound, the Potency result in assay [9], in [10], in [11] and in [12] was “inactive” each time. Also, the Potency in assay [2] is 10 µM (active) and 39.8 µM (active) and 35.5 µM (active); in [5] it was 10 µM [fluorescent] (active) and 39.8 µM [fluorescent] (active); in assay [7], 10 µM [fluorescent] (active) and 39.8 µM [fluorescent] (active).

As for `COc1ccc(OC(F)(F)F)cc1CN[C@H]1CCCN[C@H]1c1ccccc1`, the Potency result in assay [1], in assay [2], in assay [3], in assay [4], in assay [5] and in assay [6] was “inactive” throughout. The Potency entry in [7], in [15] and in assay [8] was “inactive” each time. The Potency in [9] is 30.6 µM (active); in assay [10] it was 27.3 µM (active); in [11], 49 µM (active); in assay [13], 24.3 µM (active).

Take `O=C1OC2(c3ccccc31)c1cc(Br)c(O)c(Br)c1Oc1c2cc(Br)c(O)c1Br`: the Potency in assay [1] is 11.2 µM [fluorescent] (active) and 28.2 µM [fluorescent] (active); in assay [3] it was 4.47 µM [fluorescent] (active) and 3.55 µM [fluorescent] (active); in [4], 3.16 µM [fluorescent] (active) and 2.82 µM [fluorescent] (active) and 2.51 µM [fluorescent] (active); in assay [6] it was 10 µM [fluorescent] (active) and 20 µM [fluorescent] (active); in [12], 11.9 µM (active) and 7.81 µM (active) and 17.7 µM (active); in assay [13] it was 6.68 µM (active) and 5.53 µM (active) and 7.91 µM (active). The Potency result in assay [2], in assay [5], in assay [7], in assay [8], in assay [14] and in assay [10] was “inactive” in each case. The Potency entry in assay [11] was “inactive”.

On to `CC1(C)S[C@@H]2[C@H](NC(=O)[C@H](N)c3ccccc3)C(=O)N2[C@H]1C(=O)O`, for which the Potency entry in [1], in [2], in assay [3], in [4], in assay [5] and in assay [6] was “inactive” in each case. Besides, the Potency result in [7], in assay [8], in assay [9], in assay [10], in assay [11] and in assay [12] was “inactive” throughout.

`CC(=O)CCC(=O)O`: the Potency entry in [1], in assay [2], in assay [3], in assay [4], in assay [5] and in assay [6] was “inactive” each time. In addition, the Potency entry in [7], in assay [15], in assay [16], in assay [8], in [9] and in assay [10] was “inactive” throughout. Besides, the Potency entry in [11], in assay [12] and in [13] was “inactive” throughout.

With `CC12CCC(CC1)C(C)(C)O2`, the Potency entry in assay [1], in assay [2], in assay [3], in [4], in [5] and in assay [6] was “inactive” in each case. Also, the Potency entry in [7], in assay [15], in assay [16], in assay [8], in assay [9] and in assay [10] was “inactive” each time. The Potency entry in assay [11], in [12] and in [13] was “inactive” each time.

Take `Nc1ccc([N+](=O)[O-])cc1O`: the Potency entry in [1], in assay [2], in assay [3], in [4], in [5] and in assay [6] was “inactive” each time. In addition, the Potency result in [7], in assay [15], in assay [8] and in [11] was “inactive” each time. Besides, the Potency in [9] is 47.2 µM (active); in assay [10], 55.5 µM (active); in [12], 54.5 µM (active); in assay [13], 36.4 µM (active).

On to `Cc1ncc([N+](=O)[O-])n1CCO`, for which the Potency entry in assay [1], in assay [2], in [3], in assay [4], in assay [5] and in [6] was “inactive” throughout. For the same compound, the Potency result in assay [7], in assay [8], in assay [14], in [9], in assay [11] and in assay [12] was “inactive” in each case. Besides, the Potency entry in [13] was “inactive”. Also, the Potency result in assay [10] was “inactive and 61.1 µM (active)”.

For `C[C@](N)(Cc1ccc(O)c(O)c1)C(=O)O`, the Potency entry in assay [1], in assay [2], in assay [3], in assay [4], in assay [5] and in assay [6] was “inactive” each time. Further, the Potency result in assay [7], in assay [8], in [11], in assay [12] and in [13] was “inactive” in each case. Also, the Potency entry in [9] was “inactive and 61.6 µM (active) and 60.9 µM (active)”; in assay [10] it was “inactive and 60.9 µM (active)”.

Take `C=CCc1ccc(O)c(OC)c1`: the Potency result in [1], in assay [2], in assay [3], in [4], in assay [5] and in [6] was “inactive” throughout. Besides, the Potency result in [7], in assay [8], in assay [9], in assay [10], in assay [11] and in [12] was “inactive” each time. Besides, the Potency result in [13] was “inactive”.

`COc1ccc(C(Cl)=C(c2ccc(OC)cc2)c2ccc(OC)cc2)cc1`: the Potency entry in [1], in [2], in [3], in [4], in assay [5] and in [6] was “inactive” each time. Further, the Potency entry in assay [7], in [15], in [8], in assay [11], in assay [12] and in assay [13] was “inactive” in each case. Besides, the Potency is 23.7 µM (active) and 24.3 µM (active) in [14]; 29.8 µM (active) and 48.3 µM (active) and 27.3 µM (active) in assay [9]; 26.6 µM (active) and 60.8 µM (active) and 24.3 µM (active) in assay [10].

On to `CN(C)C(=S)SC(=S)N(C)C`, for which the Potency entry in [1], in assay [2], in assay [3], in assay [4], in assay [5] and in assay [6] was “inactive” each time. Further, the Potency entry in [7] and in [8] was “inactive” each time. Moreover, the Potency in assay [15] is 0.448 µM (active); in assay [14], 944 nM (active) and 1.11 µM (active) and 172 nM (active); in assay [9], 1.19 µM (active) and 886 nM (active) and 96.9 nM (active); in [10], 750 nM (active) and 789 nM (active) and 96.9 nM (active); in [11], 7.56 µM (active) and 1.42 µM (active) and 2.75 µM (active); in [12], 6.99 µM (active) and 6.27 µM (active) and 1.22 µM (active). Besides, the Potency in [13] was 2.11 µM (active) and 1.98 µM (active) and 433 nM (active).

For `CN[C@H]1CC[C@@H](c2ccc(Cl)c(Cl)c2)c2ccccc21`, the Potency entry in assay [1], in assay [2], in assay [3], in assay [4], in assay [5] and in assay [6] was “inactive” throughout. Also, the Potency entry in [7], in assay [15] and in assay [8] was “inactive” each time. Besides, the Potency in [9] was 8.41 µM (active); in assay [10], 7.5 µM (active); in [11], 23.9 µM (active); in [13], 9.44 µM (active).

(Values after PubChem BioAssay (Tox21).)
